Experimental findings from paper PMC11006913 are described below.

Positions count from the first letter of the chain named.

Common to all, as to experiment: PBM; 200 nM protein, PBS
Details in all cases: dsDNA, one strand shown

Test [1] concerns the target T1, SIX6 (Homo sapiens, UniProt O95475 114-200, L167I).
T1 sequence: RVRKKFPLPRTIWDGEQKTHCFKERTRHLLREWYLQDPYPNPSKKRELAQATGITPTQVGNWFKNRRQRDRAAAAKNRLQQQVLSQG

The target in test [2] is T2, SIX6 (Homo sapiens, UniProt O95475 114-200, L143V).
T2 sequence: T1 sequence with L30V, I54L

Test [3] deals with T3, SIX6 (Homo sapiens, UniProt O95475 114-200, H141N).
T3 sequence: T1 sequence with H28N, I54L

Test [4] has as its target T4, SIX6 (Homo sapiens, UniProt O95475 114-200, T165P).
T4 sequence: T1 sequence with T52P, I54L

Test [5] addresses T5, SIX6 (Homo sapiens, UniProt O95475 114-200, L167M).
T5 sequence: T1 sequence with I54M

Test [6] addresses T6, SIX6 (Homo sapiens, UniProt O95475 114-200, L143M).
T6 sequence: T1 sequence with L30M, I54L

Test [7] deals with T7, SIX6 (Homo sapiens, UniProt O95475 114-200, L143I).
T7 sequence: T1 sequence with L30I, I54L

Test [8] deals with T8, SIX6 (Homo sapiens, UniProt O95475 114-200, T165G).
T8 sequence: T1 sequence with T52G, I54L

For test [9], the target named is T9, SIX6 (Homo sapiens, UniProt O95475 114-200, T139Q).
T9 sequence: T1 sequence with T26Q, I54L

Test [10] concerns the target T10, SIX6 (Homo sapiens, UniProt O95475 114-200, T165A).
T10 sequence: T1 sequence with T52A, I54L

Test [11] concerns the target T11, SIX6 (Homo sapiens, UniProt O95475 114-200, L167V).
T11 sequence: T1 sequence with I54V

Test [12] deals with T12, SIX6 (Homo sapiens, UniProt O95475 114-200).
T12 sequence: T1 sequence with I54L

Test [13] deals with T13, SIX6 (Homo sapiens, UniProt O95475 114-200, T165I).
T13 sequence: T1 sequence with T52I, I54L

Turning to GCAGTGGC, the binding signal in the test with SIX6 [1] is 8.87 upbm affinity estimate (log intensity, higher = more binding, comparable within an allelic series); with SIX6 [2], 8.89 upbm affinity estimate (log intensity, higher = more binding, comparable within an allelic series); in the test with SIX6 [3] it was 8.95 upbm affinity estimate (log intensity, higher = more binding, comparable within an allelic series); in the test with SIX6 [4] it was 8.89 upbm affinity estimate (log intensity, higher = more binding, comparable within an allelic series); with SIX6 [5], 8.96 upbm affinity estimate (log intensity, higher = more binding, comparable within an allelic series); with SIX6 [6], 8.94 upbm affinity estimate (log intensity, higher = more binding, comparable within an allelic series). Also, the binding signal with SIX6 [7] was 8.96 upbm affinity estimate (log intensity, higher = more binding, comparable within an allelic series); in the test with SIX6 [8], 8.99 upbm affinity estimate (log intensity, higher = more binding, comparable within an allelic series); with SIX6 [9], 8.93 upbm affinity estimate (log intensity, higher = more binding, comparable within an allelic series); with SIX6 [10], 8.93 upbm affinity estimate (log intensity, higher = more binding, comparable within an allelic series); in the test with SIX6 [11], 8.89 upbm affinity estimate (log intensity, higher = more binding, comparable within an allelic series); with SIX6 [12] it was 8.98 upbm affinity estimate (log intensity, higher = more binding, comparable within an allelic series). In the test with SIX6 [13], the binding signal is 8.94 upbm affinity estimate (log intensity, higher = more binding, comparable within an allelic series).
Turning to ATACCCAT, the binding signal with SIX6 [1] is 10.6 upbm affinity estimate (log intensity, higher = more binding, comparable within an allelic series); with SIX6 [2], 10.1 upbm affinity estimate (log intensity, higher = more binding, comparable within an allelic series); in the test with SIX6 [3], 10.6 upbm affinity estimate (log intensity, higher = more binding, comparable within an allelic series); with SIX6 [4], 9.74 upbm affinity estimate (log intensity, higher = more binding, comparable within an allelic series); with SIX6 [5], 10.4 upbm affinity estimate (log intensity, higher = more binding, comparable within an allelic series); with SIX6 [6], 10.6 upbm affinity estimate (log intensity, higher = more binding, comparable within an allelic series). In addition, the binding signal is 10.1 upbm affinity estimate (log intensity, higher = more binding, comparable within an allelic series) with SIX6 [7]; 10.7 upbm affinity estimate (log intensity, higher = more binding, comparable within an allelic series) with SIX6 [8]; 10.8 upbm affinity estimate (log intensity, higher = more binding, comparable within an allelic series) with SIX6 [9]; 10.5 upbm affinity estimate (log intensity, higher = more binding, comparable within an allelic series) with SIX6 [10]; 10.4 upbm affinity estimate (log intensity, higher = more binding, comparable within an allelic series) with SIX6 [11]; 10.6 upbm affinity estimate (log intensity, higher = more binding, comparable within an allelic series) in the test with SIX6 [12]. Further, the binding signal with SIX6 [13] was 10.4 upbm affinity estimate (log intensity, higher = more binding, comparable within an allelic series).
Regarding ATATCATC, the binding signal in the test with SIX6 [1] was 11.3 upbm affinity estimate (log intensity, higher = more binding, comparable within an allelic series); with SIX6 [2], 10.5 upbm affinity estimate (log intensity, higher = more binding, comparable within an allelic series); in the test with SIX6 [3], 11.2 upbm affinity estimate (log intensity, higher = more binding, comparable within an allelic series); in the test with SIX6 [4] it was 10 upbm affinity estimate (log intensity, higher = more binding, comparable within an allelic series); with SIX6 [5], 10.8 upbm affinity estimate (log intensity, higher = more binding, comparable within an allelic series); with SIX6 [6] it was 11.1 upbm affinity estimate (log intensity, higher = more binding, comparable within an allelic series). Further, the binding signal is 10.5 upbm affinity estimate (log intensity, higher = more binding, comparable within an allelic series) in the test with SIX6 [7]; 11.3 upbm affinity estimate (log intensity, higher = more binding, comparable within an allelic series) in the test with SIX6 [8]; 11.3 upbm affinity estimate (log intensity, higher = more binding, comparable within an allelic series) in the test with SIX6 [9]; 11.2 upbm affinity estimate (log intensity, higher = more binding, comparable within an allelic series) in the test with SIX6 [10]; 11 upbm affinity estimate (log intensity, higher = more binding, comparable within an allelic series) in the test with SIX6 [11]; 11.1 upbm affinity estimate (log intensity, higher = more binding, comparable within an allelic series) with SIX6 [12]. Also, the binding signal in the test with SIX6 [13] is 11.1 upbm affinity estimate (log intensity, higher = more binding, comparable within an allelic series).
Regarding CGCGGCCA, the binding signal with SIX6 [1] is 8.81 upbm affinity estimate (log intensity, higher = more binding, comparable within an allelic series); with SIX6 [2] it was 8.96 upbm affinity estimate (log intensity, higher = more binding, comparable within an allelic series); with SIX6 [3] it was 8.88 upbm affinity estimate (log intensity, higher = more binding, comparable within an allelic series); in the test with SIX6 [4] it was 8.99 upbm affinity estimate (log intensity, higher = more binding, comparable within an allelic series); in the test with SIX6 [5], 8.82 upbm affinity estimate (log intensity, higher = more binding, comparable within an allelic series); with SIX6 [6] it was 8.81 upbm affinity estimate (log intensity, higher = more binding, comparable within an allelic series). Further, the binding signal with SIX6 [7] was 8.93 upbm affinity estimate (log intensity, higher = more binding, comparable within an allelic series); in the test with SIX6 [8], 8.87 upbm affinity estimate (log intensity, higher = more binding, comparable within an allelic series); in the test with SIX6 [9] it was 8.91 upbm affinity estimate (log intensity, higher = more binding, comparable within an allelic series); with SIX6 [10], 8.86 upbm affinity estimate (log intensity, higher = more binding, comparable within an allelic series); in the test with SIX6 [11] it was 8.96 upbm affinity estimate (log intensity, higher = more binding, comparable within an allelic series); with SIX6 [12], 8.84 upbm affinity estimate (log intensity, higher = more binding, comparable within an allelic series). In the test with SIX6 [13], the binding signal was 8.87 upbm affinity estimate (log intensity, higher = more binding, comparable within an allelic series).
Regarding AGCTCCGC, the binding signal was 9.05 upbm affinity estimate (log intensity, higher = more binding, comparable within an allelic series) with SIX6 [1]; 8.96 upbm affinity estimate (log intensity, higher = more binding, comparable within an allelic series) in the test with SIX6 [2]; 8.98 upbm affinity estimate (log intensity, higher = more binding, comparable within an allelic series) with SIX6 [3]; 8.97 upbm affinity estimate (log intensity, higher = more binding, comparable within an allelic series) in the test with SIX6 [4]; 8.95 upbm affinity estimate (log intensity, higher = more binding, comparable within an allelic series) with SIX6 [5]; 9.08 upbm affinity estimate (log intensity, higher = more binding, comparable within an allelic series) with SIX6 [6]. Besides, the binding signal was 9.04 upbm affinity estimate (log intensity, higher = more binding, comparable within an allelic series) with SIX6 [7]; 9.04 upbm affinity estimate (log intensity, higher = more binding, comparable within an allelic series) with SIX6 [8]; 8.99 upbm affinity estimate (log intensity, higher = more binding, comparable within an allelic series) with SIX6 [9]; 8.94 upbm affinity estimate (log intensity, higher = more binding, comparable within an allelic series) with SIX6 [10]; 9.1 upbm affinity estimate (log intensity, higher = more binding, comparable within an allelic series) in the test with SIX6 [11]; 8.9 upbm affinity estimate (log intensity, higher = more binding, comparable within an allelic series) with SIX6 [12]. In addition, the binding signal with SIX6 [13] was 9.01 upbm affinity estimate (log intensity, higher = more binding, comparable within an allelic series).
